The campaign covered roughly 320,000 compounds. About 2,100 (0.66%) were called active. Not shown: some 53% with an inconclusive outcome. The call rests on the fitted dose curve; in most records, active means well fitted inhibition curve with a large enough effect in the signal ratio, with a control signal flat (not every such curve was filed as active); inconclusive means small, poorly fitted or top-dose-only effect, or effect the other way, or a change in a side signal; inactive means flat fitted curve, though single readings scatter; the % refers to the signal ratio. What follows is part of a selection rich in actives, with near analogues and random picks from the rest.
Assay: qHTS Assay for Lipid Storage Modulators in Drosophila S3 Cells;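 on cell number change: cells counted by Cell Tracker Red CMTPX staining in the red channel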; on lipid storage change, negative = inhibition: on the % scale 0 is the no-effect control and ±100 the full control effect
Settings: BODIPY lipid droplet fluorescence, 18-24 h, cells fed with added oleic acid; cell number change: measured here: cell count max response; series mostly up to 46.1 µM; lipid storage change, negative = inhibition: at the top concentration
Method in brief: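 Drosophila S3 cells got compounds at several concentrations plus oleic acid (400 uM solution). Laser-scanning cytometry with 488 nm excitation read lipid droplets at 500-530 nm and cells at 575-640 nm. Percent activity was relative to 20 uM Triacsin C.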
Potency means the concentration at half of the fitted maximal effect.

**Q.** For `Cc1cc(=O)oc2c(C)c(OC(C)C(=O)N3CC[C@@]4(O)CCCC[C@H]4C3)ccc12` (some centres undefined), which Potency is on record?
**A.** 0.731 µM (active)

**Q.** What about the cell number change of the same molecule?
**A.** -0.971%

**Q.** Which results are given for `Cc1[nH]c2ccccc2c1SCCNC(=O)c1ccc(S(=O)(=O)N2CCCC2)cc1`?
**A.** lipid storage change, negative = inhibition: 15.4% (inactive); cell number change: -15.8%

**Q.** Which results are given for `COc1ccc(C)cc1N(CC(N)=O)S(=O)(=O)c1ccc(C)cc1`?
**A.** outcome: inactive; cell number change: -13.9%

**Q.** Which Potency does the source give for `Cc1ccc(S(=O)(=O)CCC(=O)Nc2nc(C(C)(C)C)cs2)cc1` here?
**A.** 23.1 µM (active)

**Q.** What about the cell number change of the same molecule?
**A.** -1.15%

**Q.** Which results are given for `Cc1ccc(NC(=O)C2CCN(S(C)(=O)=O)CC2)cc1`?
**A.** outcome: inactive; cell number change: 1.04%

**Q.** Which “lipid storage change, negative = inhibition” value does the source give for `Cc1cc(Nc2c(C)n(C)n(-c3ccccc3)c2=O)c2ccccc2n1` here?
**A.** -9.37% (inactive)

**Q.** What about the cell number change of the same molecule?
**A.** -23.8%

**Q.** Which results are given for `CN(c1ccccc1)c1ccc(/C=C(\C#N)c2nnc3n2CCCCC3)cc1[N+](=O)[O-]`?
**A.** lipid storage change, negative = inhibition: -19.9% (inactive); cell number change: 0.8%

**Q.** With `CN(c1ccccc1)S(=O)(=O)c1cccc(NC(=O)CN2CCc3ccccc3C2)c1` as the molecule, how does the “outcome” value read?
**A.** inactive

**Q.** Which “lipid storage change, negative = inhibition” value does the source give for `COC(=O)[C@@H](Cc1ccc(O)cc1)NC(=O)[C@H]1CCC(=O)N1C(=O)OCc1ccccc1` here?
**A.** -26.1% (inactive)

**Q.** And the cell number change?
**A.** -3.5%

**Q.** Which results are given for `Cc1ccc(/C=C2\SC(=S)N(CCCC(=O)NNC(=O)c3ccccc3O)C2=O)cc1`?
**A.** lipid storage change, negative = inhibition: -0.747% (inactive); cell number change: 17.7%

**Q.** Which Potency does the source give for `N#C/C(=C/c1cccc([N+](=O)[O-])c1)c1nnc2n1CCCCC2` here?
**A.** 2.59 µM (active)

**Q.** What about the cell number change of the same molecule?
**A.** -13.7%

**Q.** Which results are given for `Oc1ccc(Br)cc1C=Nc1ccc(Cl)cc1`?
**A.** outcome: inactive; cell number change: -3.17%

**Q.** Which “lipid storage change, negative = inhibition” value does the source give for `COc1cc(OC)c(/C=N/NC(=O)Cn2nc([N+](=O)[O-])cc2C)c(OC)c1` here?
**A.** 8.36% (inactive)

**Q.** With `Cc1ccc(S(=O)(=O)N(C)c2ccc(C(=O)NCC(c3ccco3)N(C)C)cc2)cc1` (centres undefined) as the molecule, how does the Potency read?
**A.** 1.64 µM (active)

**Q.** What about the cell number change of the same molecule?
**A.** -16.7%

**Q.** Which “outcome” value does the source give for `CCOc1ccccc1N(CC(=O)Nc1ccccc1C(=O)N1CCCC1)S(C)(=O)=O` here?
**A.** inactive

**Q.** What about the cell number change of the same molecule?
**A.** -13.5%

**Q.** With `COC(=O)c1sccc1S(=O)(=O)NC(C)c1cnn(-c2ccc(OC)cc2)c1C` (centres undefined) as the molecule, how does the “outcome” value read?
**A.** inactive

**Q.** And the cell number change?
**A.** 19.6%

**Q.** Which “lipid storage change, negative = inhibition” value does the source give for `COc1ccc(-c2nc(/C=C3\C(C)=Nc4ccccc43)c(O)o2)cc1` here?
**A.** -27.4% (inactive)

**Q.** What about the cell number change of the same molecule?
**A.** 8.93%

**Q.** With `COc1ccc(CCNC(=O)COc2ccc(S(=O)(=O)N3CCOCC3)cc2)cc1` as the molecule, how does the “outcome” value read?
**A.** inactive

**Q.** Which results are given for `Cc1ccccc1C(=O)Nc1ccc2nc3n(c(=O)c2c1)CCCC3`?
**A.** lipid storage change, negative = inhibition: -12.1% (inactive); cell number change: 22.5%

**Q.** Which “lipid storage change, negative = inhibition” value does the source give for `N#C/C(=C\c1c[nH]c2ccccc12)c1nnc2n1CCCCC2` here?
**A.** 0.21% (inactive)

**Q.** What about the cell number change of the same molecule?
**A.** 6.3%

**Q.** With `O=C(Nc1cccc(-c2csc(Nc3cccc(C(F)(F)F)c3)n2)c1)c1cc([N+](=O)[O-])cc(C(F)(F)F)c1` as the molecule, how does the “lipid storage change, negative = inhibition” value read?
**A.** -7.39% (inactive)

**Q.** And the cell number change?
**A.** -14.2%

**Q.** For `CS(=O)(=O)N1CCN(c2ccccc2NC(=O)c2ccc([N+](=O)[O-])o2)CC1`, which “lipid storage change, negative = inhibition” value is on record?
**A.** -12.3% (inactive)

**Q.** And the cell number change?
**A.** -11.1%

**Q.** With `Cc1cc(C)n(CC(=O)NC2CCCc3c2cnn3-c2ccc(C)c(C)c2)n1` (centres undefined) as the molecule, how does the Potency read?
**A.** 16.4 µM (active)

**Q.** What about the cell number change of the same molecule?
**A.** -23%

**Q.** For `COc1ccc(-n2c(=O)c3ccccc3n(CC(=O)NC3CCCCC3)c2=O)c(OC)c1`, which “outcome” value is on record?
**A.** inactive

**Q.** With `CCN(CCNC(=O)C1CCN(S(=O)(=O)c2c(C)noc2C)CC1)c1ccccc1` as the molecule, how does the “lipid storage change, negative = inhibition” value read?
**A.** 3.9% (inactive)

**Q.** What about the cell number change of the same molecule?
**A.** 0.289%

**Q.** For `CC(=O)Nc1cccc(C(=O)NC(C)c2ccc(S(N)(=O)=O)cc2)c1` (centres undefined), which Potency is on record?
**A.** 1.64 µM (active)

**Q.** What about the cell number change of the same molecule?
**A.** 21.3%

**Q.** For `Cc1ccc(NC(=O)c2cc([N+](=O)[O-])ccc2N2CCOCC2)cc1S(=O)(=O)N(C)C`, which “lipid storage change, negative = inhibition” value is on record?
**A.** 3.55% (inactive)

**Q.** And the cell number change?
**A.** 9.84%

**Q.** For `CCCNc1nc(C)cc(-c2cc(C(=O)NCc3ccccc3)on2)n1`, which “lipid storage change, negative = inhibition” value is on record?
**A.** 8.29% (inactive)

**Q.** What about the cell number change of the same molecule?
**A.** 1.8%

**Q.** Which “lipid storage change, negative = inhibition” value does the source give for `Cc1noc(C)c1COC(=O)c1csc2c1CCCC2` here?
**A.** -16.4% (inactive)

**Q.** For `O=C(Nc1ccccc1N1CCOCC1)c1ccc([N+](=O)[O-])o1`, which “lipid storage change, negative = inhibition” value is on record?
**A.** 2.83% (inactive)

**Q.** And the cell number change?
**A.** -0.54%

**Q.** With `CCC(=O)N1CCN(c2ccc(Cl)cc2NC(=O)Cc2ccccc2)CC1` as the molecule, how does the “lipid storage change, negative = inhibition” value read?
**A.** 13.8% (inactive)

**Q.** And the cell number change?
**A.** 12.9%

**Q.** Which “lipid storage change, negative = inhibition” value does the source give for `O=C(c1ccc([N+](=O)[O-])o1)N1CCOCC1` here?
**A.** -11.5% (inactive)

**Q.** And the cell number change?
**A.** -1.55%

**Q.** Which “lipid storage change, negative = inhibition” value does the source give for `O=C(Nc1cc(Cl)ccc1-n1cncn1)c1ccc([N+](=O)[O-])o1` here?
**A.** 13% (inactive)

**Q.** What about the cell number change of the same molecule?
**A.** 8.28%

**Q.** What does the source list for `COc1cccc(NC(=O)CN(C)C(=O)c2ccc(S(=O)(=O)Nc3ccccc3C)cc2)c1`?
**A.** lipid storage change, negative = inhibition: 0.588% (inactive); cell number change: -4.07%

**Q.** With `COc1ccc(C(=O)N/N=C(\C)CC(=O)Nc2ccc3c(c2)OCCO3)c(OC)c1` as the molecule, how does the “outcome” value read?
**A.** inactive

**Q.** What about the cell number change of the same molecule?
**A.** 14.3%

**Q.** With `Cc1ncoc1C(=O)N1CCCC(C(=O)c2cccc3ccccc23)C1` (centres undefined) as the molecule, how does the “outcome” value read?
**A.** inactive

**Q.** What about the cell number change of the same molecule?
**A.** 6.72%

**Q.** Which Potency does the source give for `CCn1c(SCc2nc3sc(C(=O)O)c(C)c3c(=O)[nH]2)nc2ccccc21` here?
**A.** 20.6 µM (active)

**Q.** With `CCOc1ccc(NC(=O)CNS(=O)(=O)c2c(C)cc(C)cc2C)cc1` as the molecule, how does the Potency read?
**A.** 0.92 µM (active)

**Q.** With `COc1ccccc1NC(=O)C1=C(C)Nc2nc(-c3ccccc3)nn2C1c1ccccn1` (centres undefined) as the molecule, how does the “outcome” value read?
**A.** inactive

**Q.** With `CCOc1ccccc1C(=O)N/N=C/c1coc2ccc(C)cc2c1=O` as the molecule, how does the Potency read?
**A.** 10.3 µM (active)

**Q.** And the cell number change?
**A.** -20.2%

**Q.** What does the source list for `Cc1ccc(C(=O)N2CCN(Cc3ccccc3)CC2)o1`?
**A.** lipid storage change, negative = inhibition: 4.58% (inactive); cell number change: 15.9%

**Q.** With `Cn1c(=O)c2c(O)c(Cc3ccccc3)c(=O)[nH]c2n(C)c1=O` as the molecule, how does the “lipid storage change, negative = inhibition” value read?
**A.** 29.3% (inactive)

**Q.** For `COCc1cc(C)nc(SCC(=O)Nc2ccc3c(c2)OCCO3)c1C#N`, which “lipid storage change, negative = inhibition” value is on record?
**A.** 23.6% (inactive)

**Q.** And the cell number change?
**A.** 16.8%

**Q.** Which “lipid storage change, negative = inhibition” value does the source give for `O=C(CN(c1ccccc1)S(=O)(=O)c1ccccc1)N/N=C/c1ccco1` here?
**A.** 11.2% (inactive)

**Q.** What about the cell number change of the same molecule?
**A.** 6.67%

**Q.** With `N#C/C(=C/c1ccccc1[N+](=O)[O-])c1nnc2n1CCCCC2` as the molecule, how does the “lipid storage change, negative = inhibition” value read?
**A.** -12.1% (inactive)

**Q.** What about the cell number change of the same molecule?
**A.** 5.26%

**Q.** With `Cc1cc[n+]2c3c(cccc13)CCC2` as the molecule, how does the “outcome” value read?
**A.** inactive

**Q.** And the cell number change?
**A.** 21.6%

**Q.** With `COc1ccc2nc(NC(=O)CCNC(=O)c3ccco3)sc2c1` as the molecule, how does the Potency read?
**A.** 8.2 µM (active)

**Q.** And the cell number change?
**A.** 15.7%

**Q.** For `O=C(Nc1ccc(F)cc1)N1CCN(c2nc3ccccc3s2)CC1`, which Potency is on record?
**A.** 4.11 µM (active)

**Q.** With `COc1ccc(S(=O)(=O)N2CCCC(C(=O)NCc3ccc4c(c3)OCO4)C2)cc1` (centres undefined) as the molecule, how does the “lipid storage change, negative = inhibition” value read?
**A.** 11% (inactive)

**Q.** And the cell number change?
**A.** 4.03%

**Q.** With `Cc1cccc(-n2cc(CN3CCCN(C=O)CC3)c(-c3cccc(F)c3)n2)c1` as the molecule, how does the “lipid storage change, negative = inhibition” value read?
**A.** -3.6% (inactive)

**Q.** And the cell number change?
**A.** -4.39%

**Q.** With `COc1ccc(C(=O)Nc2ccccc2N2CCOCC2)cc1Br` as the molecule, how does the “lipid storage change, negative = inhibition” value read?
**A.** 5.74% (inactive)

**Q.** What about the cell number change of the same molecule?
**A.** -0.289%

**Q.** What does the source list for `COc1ccc(N2CCCC2)c(NC(=O)c2ccc(Br)o2)c1`?
**A.** outcome: inactive; cell number change: 13.9%

Source: PubChem BioAssay AID2685 (National Center for Advancing Translational Sciences (NCATS), 2010)
